Test results as given in the supplement of paper PMC7057948, “A genome-wide approach for identification and characterisation of metabolite-inducible systems” (Nature Communications, 2020).

What was measured:
Assay in all cases: relative induction of RFP reporter vs primary effector (background-corrected); higher = stronger activation of the biosensor
Conditions in all cases: inducer concentration 5 mM; 6 h; Cupriavidus necator H16; minimal medium + 0.4% gluconate
[1] = system: AcoR/P_H16_RS19445 acetoin biosensor (pEH052)
Protocol: (§1)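 C. necator H16 strains, each carrying one of 21 transcription factor/inducible promoter–mRFP biosensor plasmids, were grown in minimal medium in 96-well plates (robotic platform). Each was exposed to 46 structurally or metabolically related compounds at 5 mM at 30 °C. OD-normalised RFP fluorescence was read 6 h later and expressed as relative induction (%) = 100 × (FL compound − FL uninduced)/(FL primary inducer − FL uninduced); mean of n=4.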

[2] = system: AraC/P_araBAD L-arabinose biosensor (pEH176)
Protocol: as §1

[3] = system: BenM/P_H16_RS09790 benzoate biosensor (pEH148)
Protocol: as §1

[4] = system: FdsR/P_H16_RS03165 formate biosensor (pEH134)
Protocol: as §1

[5] = system: GabR/P_H16_RS23655 GABA biosensor (pEH256)
Protocol: as §1

[6] = system: HpdR/P_H16_RS18295 3-hydroxypropanoate biosensor (pEH010)
Protocol: as §1

[7] = system: KynR/P_H16_RS14030 L-kynurenine biosensor (pEH136)
Protocol: as §1

[8] = system: NahR/P_H16_RS08125 salicylate biosensor (pEH042)
Protocol: as §1

[9] = system: OapR/P_H16_RS01330 beta-alanine biosensor (pEH147)
Protocol: as §1

[10] = system: PcaQ/P_H16_RS30145 3,4-dihydroxybenzoate biosensor (pEH161)
Protocol: as §1

[11] = system: PhgR/P_H16_RS05530 phenylglyoxylate biosensor (pEH155)
Protocol: as §1

[12] = system: PhhR/P_H16_RS18365 L-phenylalanine biosensor (pEH137)
Protocol: as §1

[13] = system: SauR/P_H16_RS13695 sulfonatoacetate biosensor (pEH157)
Protocol: as §1

[14] = system: TtdR/P_H16_RS10665 tartrate biosensor (pEH083)
Protocol: as §1

[15] = system: XdhR/P_H16_RS05055 xanthine biosensor (pEH154)
Protocol: as §1

[16] = system: heterologous inducible system pEH002 (rhamnose/acrylate/cumate/itaconate set)
Protocol: as §1

[17] = system: heterologous inducible system pEH020 (rhamnose/acrylate/cumate/itaconate set)
Protocol: as §1

[18] = system: heterologous inducible system pEH040 (rhamnose/acrylate/cumate/itaconate set)
Protocol: as §1

[19] = system: heterologous inducible system pEH086 (rhamnose/acrylate/cumate/itaconate set)
Protocol: as §1

[20] = system: BadR/P_H16_RS27200 cyclohexanecarboxylate biosensor (pEH159)
Protocol: as §1
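Note: RFP excited at 585 nm with emission read at 620 nm, culture medium blanks subtracted from fluorescence and absorbance prior to normalisation.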

Row | SMILES | relative induction of RFP reporter [1] | relative induction of RFP reporter [2] | relative induction of RFP reporter [3] | relative induction of RFP reporter [4] | relative induction of RFP reporter [5] | relative induction of RFP reporter [6] | relative induction of RFP reporter [7] | relative induction of RFP reporter [8] | relative induction of RFP reporter [9] | relative induction of RFP reporter [10] | relative induction of RFP reporter [11] | relative induction of RFP reporter [12] | relative induction of RFP reporter [13] | relative induction of RFP reporter [14] | relative induction of RFP reporter [15] | relative induction of RFP reporter [16] | relative induction of RFP reporter [17] | relative induction of RFP reporter [18] | relative induction of RFP reporter [19] | relative induction of RFP reporter [20]
1 | C[C@H](O)C(=O)O [L-lactate] | 29% | -0.0302% | -0.0365% | 1.58% | -1.56% | 0.0155% | -0.0815% | 0.00963% | -0.633% | -0.0469% | -0.429% | -0.296% | -0.0258% | 0.33% | -0.526% | 0.0108% | -1.63% | -1.88% | -0.0751% | –
2 | NCC(=O)O [glycine] | -0.038% | -0.0181% | 0.0164% | -5.21% | 0.401% | -0.178% | 0.211% | 0.0163% | -0.454% | 0.00408% | -0.415% | -0.384% | 0.0965% | 0.812% | -0.0501% | 0.0153% | -0.252% | 0.354% | 0.274% | –
3 | Cn1cnc2c1c(=O)[nH]c(=O)n2C [theobromine] | 0.603% | 0.0327% | 0.0104% | 3.33% | -2.07% | 0.0941% | 1.51% | 0.0192% | 0.977% | -0.0479% | 0.316% | 1.05% | -0.00533% | 0.646% | 0.45% | 0.0324% | -0.957% | 0.453% | 0.597% | –
4 | O=C(O)CCC(=O)O [succinate] | -1.14% | -0.00365% | -0.0349% | 6.43% | -0.306% | -0.187% | 0.402% | 0.0287% | -0.209% | -0.0829% | -0.471% | 0.239% | -0.0135% | 0.784% | 0.357% | 0.0102% | -1.2% | -1.6% | 0.338% | –
5 | C[C@@H](O)C(=O)O [D-lactate] | -2.25% | -0.0311% | -0.0413% | -1.67% | -2.02% | -0.134% | 0.0968% | -0.00031% | -0.533% | -0.113% | -0.587% | -0.462% | 0.0141% | 0.347% | -0.947% | 0.0109% | -0.802% | -1.93% | 0.366% | –
6 | NCC(O)C(=O)O (stereo not drawn) [3-amino-2-hydroxypropanoate] | -0.589% | 0.017% | -0.00343% | -6.17% | -1.08% | -0.132% | -0.0139% | 0.0227% | 33.2% | -0.0272% | -0.304% | -0.491% | 0.0914% | 0.315% | -0.317% | 0.0153% | -1.25% | 0.821% | 0.238% | 0.0183%
7 | OC[C@@H](O)[C@@H](O)[C@H](O)[C@H](O)CO [D-mannitol] | 4.32% | -0.00626% | 0.00493% | -0.914% | -0.506% | -0.0887% | 0.488% | 0.0228% | -0.205% | 0.0552% | -0.267% | 0.344% | 0.0255% | 0.195% | -0.267% | -0.000622% | -0.0264% | 0.166% | 0.0103% | -0.47%
8 | C[C@H](N)C(=O)O [L-alanine] | -2.72% | -0.0291% | -0.053% | -2.12% | -2.55% | -0.329% | -0.519% | 0.00167% | -0.209% | -0.263% | -0.259% | -0.741% | -0.0427% | -0.256% | -0.737% | -0.00357% | -1.6% | -1.7% | -0.23% | –
9 | O=C(O)/C=C\C=C/C(=O)O [cis,cis-muconate] | -0.277% | -0.0203% | -0.00774% | 0.498% | -1.92% | 0.114% | 0.571% | 0.022% | 0.13% | -0.0137% | -0.341% | -0.13% | -0.0287% | 0.125% | -0.143% | -0.00409% | 0.263% | 0.756% | 0.0837% | –
10 | N[C@@H](CC(=O)O)C(=O)O [L-aspartate] | -1.54% | -0.0179% | -0.0325% | 3.34% | -1.17% | -0.138% | -0.00294% | 0.0255% | 0.356% | -0.0549% | -0.232% | 0.437% | 0.0772% | -0.474% | -0.175% | 0.02% | -0.78% | -1.36% | 0.389% | –
11 | Oc1cccc(O)c1 [resorcinol] | 1.11% | -0.0083% | 0.0215% | 3.2% | -1.35% | -0.13% | -0.206% | 0.04% | -1.51% | -0.109% | 0.115% | 0.365% | 0.0138% | 1.74% | -0.161% | -0.00943% | -0.947% | 0.407% | -0.0428% | –
12 | Oc1ccc(O)cc1 [hydroquinone] | 4.27% | 0.188% | 0.0575% | 11.3% | 8.11% | 1.65% | 1.53% | 0.108% | 0.00669% | 0.229% | 1.56% | 2.24% | 0.207% | 1.2% | 0.708% | 0.0465% | -0.0999% | 2.73% | 0.735% | –
13 | CC(N)CC(=O)O (stereo not drawn) [3-aminobutanoate] | 0.0935% | -0.0347% | 0.00428% | -2.98% | -1.28% | -0.191% | -0.097% | 0.00216% | 57.8% | 0.0297% | 0.0503% | -0.0355% | -0.0365% | 0.625% | 0.412% | 0.0041% | -0.315% | 0.21% | 0.139% | –
14 | O=S(=O)(O)CCO [isethionate] | -1.41% | -0.00384% | -0.0202% | -5.83% | -2.12% | -0.0757% | 0.0938% | 0.0152% | -0.424% | 6.61% | -0.518% | -0.0754% | 1.56% | 2.47% | -0.627% | 0.0178% | -1.34% | -1.22% | -0.0664% | –
